Test results taken from PubChem BioAssay AID430 (Sanford-Burnham Center for Chemical Genomics, 2006).
Hit rate of the full screen: of about 63,000 compounds, about 1,100 (1.7%) were called active. What follows is part of a selection rich in actives, with near analogues and random picks from the rest. Results with a measured potency or affinity are listed apart. A number with no mark means an inactive call. Cut-off read from the data, not from the text of the source: active = cytotoxicity above about 50%; inactive = the rest.

Assay: cytotoxicity in HPDE-C7 cells, cell-based, fluorescence, HTS (AID 430);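 note: cells exposed to compound for 48 hours before viability readout; 0% = vehicle and 100% = reference cytotoxic drug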
Conditions: HPDE-C7 pancreatic duct cells viability, at 10 µM, stronger effect = higher value

| SMILES | cytotoxicity |
| --- | --- |
| CCN1CCN(c2ncc(C(=O)Nc3cc(Cl)ccc3OC)c3ccccc23)CC1 | 82.5% (active) |
| O=C1NC(c2ccc3c(c2)OCO3)Nc2ccccc21 (stereo not given) | 10.6% |
| Cn1c(Cl)cnc1C1CC(=O)c2cc(Cl)ccc2O1 (stereo not given) | 69.6% (active) |
| COc1ccc(F)cc1CN1CCN(c2cc(C)nc3c4c(C)cc(C)nc4nn23)CC1 | 9.9% |
| Cc1ccc(Cl)cc1NC(=O)Cn1cccc1 | -2.6% |
| COc1ccc(C(=O)Nc2nc3ccccc3[nH]2)cc1OC | -5.6% |
| COc1ccc(CC(=O)NCc2ccccc2Cl)cc1S(=O)(=O)N1CCOCC1 | 1.1% |
| O=C1OCCN1CCN(CN1C(=O)CCC1=O)CN1C(=O)CCC1=O | 5.9% |
| CCN(CC)c1ccc(/C=N/n2nnnc2N)c(O)c1 | -2.7% |
| Cc1ccc2c(CC(=O)NCc3ccco3)coc2c1C | 64.7% (active) |
| CCNc1nc(CC)nc2c1oc1ccccc12 | -12.6% |
| COc1ccc(NS(=O)(=O)c2ccc(C)c(C(=O)O)c2)cc1 | 5% |
| CCCOc1c(OC)cccc1C1CC(=O)Nc2cc3c(cc21)OCO3 (stereo not given) | 12.7% |
| O=C(Nc1ccc(F)cc1)N1CCN(C/C=C/c2ccccc2)CC1 | 11.6% |
| CCOc1ccccc1CN(Cc1ccco1)S(=O)(=O)c1ccc(-n2cnnn2)c(OC)c1 | 56.5% (active) |
| CC(C)=CC(=O)Nc1ccccc1C(N)=O | 3.7% |
| Cc1nc(SCC#N)c2c3c(sc2n1)CCC3 | -19% |
| COCCCn1c(=S)[nH]c2ccc(N3CCOCC3)cc2c1=O | -10.8% |
| O=C(c1ccco1)N1CCN(c2nc(C3CC3)nc3sc4c(c23)CCCC4)CC1 | 53.5% (active) |
| CC(C)CCn1c(=O)c2ccccc2n2c(CN(C)Cc3ccccc3)nnc12 | -12.8% |
| CCCC(=O)Nc1cc(-c2nn(C)c(=O)c3ccccc23)ccc1N1CCCCC1 | -10.2% |
| O=c1[nH]c(Cc2ccccc2)nc2c1oc1ccccc12 | -7.5% |
| Cc1cccc(Nc2nc(NCc3ccco3)nc(N3CCOCC3)n2)c1 | 53% (active) |
| CCOc1ccc(C2C(C(=O)c3ccco3)=C(O)C(=O)N2Cc2cccnc2)cc1OC (stereo not given) | 7.1% |

| SMILES | cytotoxicity |
| --- | --- |
| CCCCCCC1CC(CSc2ncn[nH]2)OC1=O (stereo not given) | 6.8% |
| CCOC(=O)Cc1csc(NS(=O)(=O)c2ccc3c4c(cccc24)C(=O)N3CC)n1 | 8.7% |
| Cc1ccc(C(=O)CC(C(=O)O)n2cccn2)cc1 (stereo not given) | -3.1% |
| Clc1ccc(OCc2nc(-c3ccccn3)n[nH]2)cc1 | 42.3% |
| COc1ccc(-c2nc3ccccc3s2)cc1O | -5.7% |
| COc1ccc(OC)c(Nc2nc(-c3sc(N)nc3C)cs2)c1 | 34.5% |
| O=C(c1ccc(COc2ccccc2Cl)o1)N1CCN(Cc2ccc3c(c2)OCO3)CC1 | 87.5% (active) |
| CCSc1nnc(NC(=O)NC(CC)(C(F)(F)F)C(F)(F)F)s1 | 14.7% |
| O=S(=O)(Nc1ccc2c(c1)OCO2)c1cccs1 | 15.6% |
| Cc1cc(C(=O)NCc2ccccc2)c(=O)[nH]c1C | -2.3% |
| COC(=O)CN1CCN(C(=O)c2ccc(F)cc2)c2ccccc2C1 | -14.6% |
| CC(C)(C)C1CCC2(CC1)C(C#N)=C(SCC(=O)NC1CCCCC1)NC(=O)C2C#N (stereo not given) | 58.7% (active) |
| COC(=O)c1[nH]c2c(c1C)C(=O)CC(c1cccs1)C2 (stereo not given) | 70.9% (active) |
| O=C(COc1ccc(S(=O)(=O)NC2CCCCC2)cc1Cl)NCC1CCCO1 (stereo not given) | -2.7% |
| Cc1ccc(C(=O)NCc2ccc3c(c2)OCO3)cc1S(=O)(=O)N1CCOCC1 | -5.3% |
| CCOC(=O)CNc1ncnc2nc[nH]c12 | -3.5% |
| N#CC1=C(N)Oc2cc(N)ccc2C1C1CCCCC1 (stereo not given) | 22.2% |
| CCOC(=O)c1oc2ccc(S(=O)(=O)N3CCOCC3)cc2c1C | 3.6% |
| COc1ccc(-c2ccc(NCCC3=CCCCC3)nn2)cc1OC | 18.1% |
| CCOCC(=O)Nc1cccc(NC(C)=O)c1 | -3.5% |
| CC1CCCN(S(=O)(=O)c2ccc(NC(=O)c3cccc(-n4cnnn4)c3)cc2)C1 (stereo not given) | 18.2% |
| CCCc1nc2ccccc2c(C(=O)OC2CCOC2=O)c1CC (stereo not given) | -7.5% |
| Cc1cccc(N2CCN(C(=O)c3ccncc3)CC2C)c1 (stereo not given) | -2.2% |
| COc1ccccc1-c1nc(-c2ccncc2)no1 | 2.1% |

| SMILES | cytotoxicity |
| --- | --- |
| CCCNC(=O)NC(=O)COC(=O)c1ccc(OC)c(S(=O)(=O)N2CCCc3ccccc32)c1 | 0.1% |
| CCOC(=O)c1[nH]c2ccc(OCC)cc2c1NC(=O)CN1CCN(c2ccccc2)CC1 | 4.4% |
| Cc1cc(C)c2[nH]c(=O)c(CN(Cc3ccco3)C(=O)C3CCCO3)cc2c1 (stereo not given) | -9.6% |
| COc1cccc(CNC(=O)C2CCN(S(=O)(=O)N3CCCC3)CC2)c1 | -7.2% |
| COC(=O)c1cc2occc2n1CC(=O)Nc1ccc(OC)c(OC)c1 | -0.3% |
| Oc1ccc(CN2CCN(Cc3ccccc3)CC2)c2cccnc12 | 6.2% |
| Nc1nonc1-c1nc2ccccc2n1CC(=O)NC1CCCC1 | 0% |
| Nc1c(S(=O)(=O)c2cccc(Cl)c2)c2nc3ccccc3nc2n1/N=C/c1ccc(O)c(O)c1 | 117% (active) |
| O=C(CN1CCCC1)N1c2ccccc2Sc2ccccc21 | -13.6% |
| CCc1nc(SCC(=O)N2CCCc3ccccc32)c2c(=O)n(C)c(=O)n(C)c2n1 | -9% |
| COc1ccc(C(C)=O)cc1COC(=O)c1c(C)noc1C | 7.1% |
| CCOc1ccccc1NC(=O)CCn1c(=O)oc2ccccc21 | 0.7% |
| O=C(O)C(CC(=O)N1CCOCC1)NCc1ccccc1 (stereo not given) | 5.6% |
| O=C(CSc1nnc(C2COc3ccccc3O2)o1)N1CCCc2ccccc21 (stereo not given) | -5.7% |
| Cc1[nH]nc(-c2ccc(O)cc2O)c1Oc1ccccc1 | 69.8% (active) |
| O=C(Sc1nnnn1C1CCCCC1)c1cccs1 | -11.4% |
| COC(=O)C1=C(O)CSC1=Nc1cccc(C(F)(F)F)c1 | 6.1% |
| O=C1c2ccccc2C(O)N1Cc1ccco1 (stereo not given) | -6.1% |
| COc1ccc(Br)cc1S(=O)(=O)N(CC(=O)N1CCOCC1)c1ccccc1 | -5.3% |
| COc1cccc(NC(=O)C2CCCN2C(=O)Nc2cccc(F)c2)c1 (stereo not given) | 9.8% |
| COc1ccc(Cl)c(Cn2c(NCC(C)O)nc3c2c(=O)n(C)c(=O)n3C)c1 (stereo not given) | -9.9% |
| CCCn1c(=O)c(C(=O)Nc2ccncc2)c(O)c2ccccc21 | 31.4% |
| Cc1ccc(C)c(S(=O)(=O)C(C#N)c2nc3ccccc3nc2N2CC(C)OC(C)C2)c1 (stereo not given) | 48.7% |
| CCNC(=O)c1cc2c(=O)n3cccc(C)c3nc2n1C | -0.7% |

| SMILES | cytotoxicity |
| --- | --- |
| CCn1c2ccccc2c2cc(N)ccc21 | 15.8% |
| Nn1c(-c2cccs2)nc2sc3c(c2c1=O)CCCC3 | -1.4% |
| CCOc1ccc2[nH]c(=O)c(CN(Cc3cccs3)Cc3nnnn3C(C)(C)C)cc2c1 | 31.8% |
| CC(NC(=O)CC12CC3CC(CC(C3)C1)C2)C(=O)O (stereo not given) | 3% |
| Cc1ccc(-c2csc(N3CCC(NS(=O)(=O)c4ccc5c(c4)OCCO5)CC3)n2)cc1 | 54.6% (active) |
| Cc1ccc(-c2cc(-c3cccc(F)c3)n[nH]2)c(O)c1 | 2.1% |
| Cc1cc(C)nc(-n2nc(C)cc2NC(=O)c2ccc(Br)o2)n1 | 25.7% |
| COc1ccc(C(=O)c2ccc(N3CCOCC3)cc2)c(OC)c1 | 7.3% |
| Oc1ccc(Nc2nc(N3CCCC3)c3ccccc3n2)cc1 | 73.1% (active) |
| CCOC(=O)COC(=O)c1ccc(O)cc1 | -3.6% |
| COc1ccc(OC)c(NS(=O)(=O)c2ccc(SC)cc2)c1 | 36.3% |
| O=C(Nc1cc(Cl)ccc1O)c1cc2n(n1)C(C(F)(F)F)CC(c1ccc3c(c1)OCO3)N2 (stereo not given) | -8.7% |
| O=C(NC1CCCCCC1)c1c(O)c2ccccc2[nH]c1=O | -4.9% |
| Cc1sc(NC(=O)CSc2nnc(COc3ccccc3)n2C)c(C#N)c1C | 4.2% |
| COC(=O)c1ccccc1NC(=O)CSc1nnc(-c2cccc(NC(C)=O)c2)n1C | 6.2% |
| CCc1c(C(=O)Nc2ccc(S(=O)(=O)N3CCOCC3)cc2)csc1C | 11% |
| Cc1cc(C)c2c(CC(=O)NCc3ccco3)coc2c1 | 4.1% |
| CCOc1ccc2noc3c2c1C(=O)c1ccccc1-3 | 29.3% |
| CCCCC(CC)C(=O)Nc1ccccc1C(=O)NC(C)C (stereo not given) | 6.3% |
| CCC(C)SCc1nc2ccccc2[nH]1 (stereo not given) | -5.4% |
| Nc1nc2nccc(-c3ccc(Cl)cc3)n2n1 | 3.6% |
| CCOC(=O)N1CCC2(CC1)C(C(=O)C13CC4CC(CC(C4)C1)C3)C2(C#N)C#N (stereo not given) | -15.7% |
| CCOC(=O)N1CCN(S(=O)(=O)c2ccc(F)cc2)CC1 | -1.6% |
